# Assay results reported in the supplement of paper PMC8975748.
# Structures can show the parent of a compound that is named as a salt. ± gives the standard deviation of the averaged measurements.
# Legend:
# [1] = test system: Saccharomyces cerevisiae BY4741 SeMeCo community; experiment: mean cell size (pixel area) (pixels); higher = larger cells; settings: 10 µM; 24 h; SM minimal medium
# In short: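 A Saccharomyces cerevisiae BY4741 community carrying four plasmids, each with a fluorescent marker and each complementing one auxotrophy, was exposed for 24 h to drug at a final 10 µM in SM medium in acoustically predosed 384-well plates. The overnight preculture (OD600 = 1.0) was diluted to OD600 = 0.3 before 70 µl was added per well. Cells were then fixed with paraformaldehyde, imaged by automated confocal microscopy and analysed in Harmony to derive mean cell pixel area per well, averaged over 3 replicates. Same SeMeCo high-content imaging drug screen: Selleck FDA-approved drugs at 10 µM, 24 h in SM medium, 384-well plates, 3 replicates.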
# [2] = test system: Saccharomyces cerevisiae BY4741 SeMeCo community; experiment: z-score of prototroph abundance vs DMSO median; higher = larger share of this subpopulation than in DMSO controls; settings: 10 µM; 24 h; SM minimal medium; subpopulation (auxotrophy): Prototroph
# In short: (§1)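 Cells of a Saccharomyces cerevisiae BY4741 community, carrying four plasmids that each restored one auxotrophy and encoded a distinct fluorescent protein, were pre-grown overnight to OD600 1.0 and diluted to 0.3. A 70 µl volume was added to 384-well plates acoustically predosed with library drugs (10 µM final) and grown 24 h in minimal SM medium. After paraformaldehyde fixation, automated confocal microscopy was used, with single-auxotroph fluorescent strains for thresholds and autofluorescence correction. The abundance of each subpopulation was scored as a z-score against the vehicle-well median.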
# [3] = test system: Saccharomyces cerevisiae BY4741 SeMeCo community; experiment: z-score of subpopulation abundance vs DMSO median, subpopulation auxotrophic for M; higher = larger share of this subpopulation than in DMSO controls; settings: 10 µM; 24 h; SM minimal medium; subpopulation (auxotrophy): M
# In short: as §1
# [4] = test system: Saccharomyces cerevisiae BY4741 SeMeCo community; experiment: z-score of subpopulation abundance vs DMSO median, subpopulation auxotrophic for L; higher = larger share of this subpopulation than in DMSO controls; settings: 10 µM; 24 h; SM minimal medium; subpopulation (auxotrophy): L
# In short: as §1
# [5] = test system: Saccharomyces cerevisiae BY4741 SeMeCo community; experiment: z-score of subpopulation abundance vs DMSO median, subpopulation auxotrophic for U; higher = larger share of this subpopulation than in DMSO controls; settings: 10 µM; 24 h; SM minimal medium; subpopulation (auxotrophy): U
# In short: as §1
# [6] = test system: Saccharomyces cerevisiae BY4741 SeMeCo community; experiment: z-score of subpopulation abundance vs DMSO median, subpopulation auxotrophic for H; higher = larger share of this subpopulation than in DMSO controls; settings: 10 µM; 24 h; SM minimal medium; subpopulation (auxotrophy): H
# In short: as §1
# [7] = test system: Saccharomyces cerevisiae BY4741 SeMeCo community; experiment: z-score of subpopulation abundance vs DMSO median, subpopulation auxotrophic for LU; higher = larger share of this subpopulation than in DMSO controls; settings: 10 µM; 24 h; SM minimal medium; subpopulation (auxotrophy): LU
# In short: as §1
# [8] = test system: Saccharomyces cerevisiae BY4741 SeMeCo community; experiment: z-score of subpopulation abundance vs DMSO median, subpopulation auxotrophic for LM; higher = larger share of this subpopulation than in DMSO controls; settings: 10 µM; 24 h; SM minimal medium; subpopulation (auxotrophy): LM
# In short: as §1
# [9] = test system: Saccharomyces cerevisiae BY4741 SeMeCo community; experiment: z-score of subpopulation abundance vs DMSO median, subpopulation auxotrophic for HM; higher = larger share of this subpopulation than in DMSO controls; settings: 10 µM; 24 h; SM minimal medium; subpopulation (auxotrophy): HM
# In short: as §1
# [10] = test system: Saccharomyces cerevisiae BY4741 SeMeCo community; experiment: z-score of subpopulation abundance vs DMSO median, subpopulation auxotrophic for HU; higher = larger share of this subpopulation than in DMSO controls; settings: 10 µM; 24 h; SM minimal medium; subpopulation (auxotrophy): HU
# In short: as §1
# [11] = test system: Saccharomyces cerevisiae BY4741 SeMeCo community; experiment: z-score of subpopulation abundance vs DMSO median, subpopulation auxotrophic for UM; higher = larger share of this subpopulation than in DMSO controls; settings: 10 µM; 24 h; SM minimal medium; subpopulation (auxotrophy): UM
# In short: as §1
# [12] = test system: Saccharomyces cerevisiae BY4741 SeMeCo community; experiment: z-score of subpopulation abundance vs DMSO median, subpopulation auxotrophic for HL; higher = larger share of this subpopulation than in DMSO controls; settings: 10 µM; 24 h; SM minimal medium; subpopulation (auxotrophy): HL
# In short: as §1
# [13] = test system: Saccharomyces cerevisiae BY4741 SeMeCo community; experiment: z-score of subpopulation abundance vs DMSO median, subpopulation auxotrophic for HLM; higher = larger share of this subpopulation than in DMSO controls; settings: 10 µM; 24 h; SM minimal medium; subpopulation (auxotrophy): HLM
# In short: as §1
# [14] = test system: Saccharomyces cerevisiae BY4741 SeMeCo community; experiment: z-score of subpopulation abundance vs DMSO median, subpopulation auxotrophic for HLUM; higher = larger share of this subpopulation than in DMSO controls; settings: 10 µM; 24 h; SM minimal medium; subpopulation (auxotrophy): HLUM
# In short: as §1
# [15] = test system: Saccharomyces cerevisiae BY4741 SeMeCo community; experiment: z-score of subpopulation abundance vs DMSO median, subpopulation auxotrophic for HUM; higher = larger share of this subpopulation than in DMSO controls; settings: 10 µM; 24 h; SM minimal medium; subpopulation (auxotrophy): HUM
# In short: as §1
# [16] = test system: Saccharomyces cerevisiae BY4741 SeMeCo community; experiment: z-score of subpopulation abundance vs DMSO median, subpopulation auxotrophic for LUM; higher = larger share of this subpopulation than in DMSO controls; settings: 10 µM; 24 h; SM minimal medium; subpopulation (auxotrophy): LUM
# In short: as §1
Compound,mean cell size [1],z-score of prototroph abundance [2],z-score of subpopulation abundance [3],z-score of subpopulation abundance [4],z-score of subpopulation abundance [5],z-score of subpopulation abundance [6],z-score of subpopulation abundance [7],z-score of subpopulation abundance [8],z-score of subpopulation abundance [9],z-score of subpopulation abundance [10],z-score of subpopulation abundance [11],z-score of subpopulation abundance [12],z-score of subpopulation abundance [13],z-score of subpopulation abundance [14],z-score of subpopulation abundance [15],z-score of subpopulation abundance [16]
COc1cnc(NS(=O)(=O)c2ccc(N)cc2)nc1 [Sulfameter],12.53 ± 0.07,0,0.05,-0.37,0.75,-0.43,1.19,-0.51,0.07,-0.1,0.21,-0.38,0.42,-0.07,,
CCCCNC(=O)NS(=O)(=O)c1ccc(C)cc1 [Tolbutamide],,0.43,-0.57,-0.55,0.61,,,-0.86,-0.14,-0.31,-0.16,-0.54,-0.11,0.19,-0.36,-1
CCC1(c2ccccc2)C(=O)NCNC1=O [Primidone],12.6 ± 0.23,0.08,,-0.17,-0.16,-0.52,-0.48,-0.37,0.36,0.35,0.54,,0.29,0.15,0.42,0.18
CCn1cc(C(=O)O)c(=O)c2ccc(C)nc21 [Nalidixic acid],11.87 ± 0.1,1.23,,1.23,-0.51,-0.95,-0.49,0.23,-1.62,,-1.42,-0.13,-0.21,-0.59,-1.86,-0.71
CCOC(=O)C1=C(COCCN)NC(C)=C(C(=O)OC)C1c1ccccc1Cl (configuration not stated) [Amlodipine],13 ± 0.37,2.13,3.04,4.02,-7,3.95,,8.35,4.86,-7.36,-8.26,5.86,9.49,,-6.23,-4.72
COC(=O)C1=C(C)NC(C)=C(C(=O)OCCN(C)Cc2ccccc2)C1c1cccc([N+](=O)[O-])c1 (configuration not stated) [Nicardipine HCl],12.4 ± 0.28,-0.59,1.01,0.97,-0.42,0.19,,1.01,0.65,0,0.26,,-0.22,-0.44,0.62,-0.01
O=c1c(-c2ccc(O)cc2)coc2c([C@@H]3O[C@H](CO)[C@@H](O)[C@H](O)[C@H]3O)c(O)ccc12 [Puerarin],12.55 ± 0.11,-0.2,0.72,-0.61,,0.2,-0.47,,1.09,0.41,,0.23,,-0.33,-0.25,-1.14
COC(=O)Nc1nc2cc(C(=O)c3ccc(F)cc3)ccc2[nH]1 [Flubendazole],,0.01,-0.07,0.41,,1.19,-0.32,0.25,0.64,0.34,-0.47,0.98,,-0.02,0.06,0.68
O=C(O)c1cc(O)c2c(c1)[C@H]([C@H]1c3cc(C(=O)O)cc(O)c3C(=O)c3c(O[C@@H]4O[C@H](CO)[C@@H](O)[C@H](O)[C@H]4O)cccc31)c1cccc(O[C@@H]3O[C@H](CO)[C@@H](O)[C@H](O)[C@H]3O)c1C2=O [Sennoside A],12.57 ± 0.12,0.91,-1.76,,0.7,0,0.29,-0.8,-1.46,0.33,-0.14,0.29,-1.24,,-0.7,-0.81
CC(C)(C)C(=O)C(Oc1ccc(Cl)cc1)n1ccnc1 (configuration not stated) [Climbazole],,-9.09,7.09,-2.61,-1.3,,-2.81,0.49,9.21,,,2.46,,8.88,9.71,
CN(Cc1cnc2nc(N)nc(N)c2n1)c1ccc(C(=O)N[C@@H](CCC(=O)O)C(=O)O)cc1 [Methotrexate],15.5 ± 0.33,-1.88,-4.24,-0.82,-2.91,8.39,,1.07,6.94,1.71,,6.68,8.99,,0,0.73
COC(=O)C1=C(C)NC(C)=C(C(=O)OCCN2CCN(C(c3ccccc3)c3ccccc3)CC2)C1c1cccc([N+](=O)[O-])c1 (configuration not stated) [Manidipine],12 ± 0.18,-1.43,1.78,0.96,-1.02,2.53,,2.53,2.14,0.65,-0.6,2.76,0.64,,2.11,0.72
CCC(C)(C)C(=O)O[C@H]1C[C@@H](C)C=C2C=C[C@H](C)[C@H](CC[C@@H]3C[C@@H](O)CC(=O)O3)[C@H]21 [Simvastatin],11.7 ± 0.28,-1.66,-0.68,,0.43,0.79,1.71,-0.1,2.47,,,1.65,3.79,,1.9,1.33
C#C[C@]1(O)CC[C@H]2[C@@H]3CCc4cc(OC)ccc4[C@H]3CC[C@@]21C [Mestranol],12.4 ± 0.25,,-1.19,,-0.41,-0.4,-0.19,-0.14,,-0.49,,-0.16,-0.48,0.02,-0.58,-0.31
NCC[C@H](O)C(=O)N[C@@H]1C[C@H](N)[C@@H](O[C@H]2O[C@H](CN)[C@@H](O)[C@H](O)[C@H]2O)[C@H](O)[C@H]1O[C@H]1O[C@H](CO)[C@@H](O)[C@H](N)[C@H]1O [Amikacin disulfate],11.9 ± 0.14,0.25,-0.8,0.46,0.78,-0.3,,-0.17,-1.21,,0.57,-0.25,-0.68,0.42,-0.51,-0.03
